The text below walks through data of paper PMC11062922 (Nature Chemical Biology, 2023).

The subject of one test is AAK1. Also noted: species or system human, MV4-11 + K-562 + COLO205 + SK-N-BE2 + OVCAR-8. To be noted: read-out: apparent Kd, n = 1.
The next test has as its system BMP2K. The arrangement: species or system human, MV4-11 + K-562 + COLO205 + SK-N-BE2 + OVCAR-8. The note with it: read-out: apparent Kd, n = 1.
The next test concerns CLK1. The arrangement: species or system human, MV4-11 + K-562 + COLO205 + SK-N-BE2 + OVCAR-8. To be noted: read-out: apparent Kd, n = 1.
Another test has as its system CLK4. The arrangement: species or system human, MV4-11 + K-562 + COLO205 + SK-N-BE2 + OVCAR-8. The note with it: read-out: apparent Kd; compound concentrations:100 nM and 1000 nM (sheet 'Samples'); n = 1.
In the next test the test system is CSNK2A1;CSNK2A3. Also noted: species or system human, MV4-11 + K-562 + COLO205 + SK-N-BE2 + OVCAR-8. To be noted: read-out: apparent Kd, n = 1.
The next test concerns CSNK2A2. Also noted: species or system human, MV4-11 + K-562 + COLO205 + SK-N-BE2 + OVCAR-8. The note with it: read-out: apparent Kd, n = 1.
In the next test the test system is FLT4. Also noted: species or system human, MV4-11 + K-562 + COLO205 + SK-N-BE2 + OVCAR-8. To be noted: read-out: apparent Kd, n = 1.
In a further test the test system is GAK. Also noted: species or system human, MV4-11 + K-562 + COLO205 + SK-N-BE2 + OVCAR-8. The note with it: read-out: apparent Kd, n = 1.
The next test deals with GSK3A. Also noted: species or system human, MV4-11 + K-562 + COLO205 + SK-N-BE2 + OVCAR-8. The note with it: read-out: apparent Kd, n = 1.
Another test concerns GSK3B. The arrangement: species or system human, MV4-11 + K-562 + COLO205 + SK-N-BE2 + OVCAR-8. The note with it: read-out: apparent Kd, n = 1.
A further test has as its system NUAK1. The arrangement: species or system human, MV4-11 + K-562 + COLO205 + SK-N-BE2 + OVCAR-8. To be noted: read-out: apparent Kd, n = 1.
For the next test, the system named is PAK4. The arrangement: species or system human, MV4-11 + K-562 + COLO205 + SK-N-BE2 + OVCAR-8. To be noted: read-out: apparent Kd, n = 1.
A further test has as its system PKN1. Also noted: species or system human, MV4-11 + K-562 + COLO205 + SK-N-BE2 + OVCAR-8. The note with it: read-out: apparent Kd, n = 1.
The next test relates to PKN3. Also noted: species or system human, MV4-11 + K-562 + COLO205 + SK-N-BE2 + OVCAR-8. To be noted: read-out: apparent Kd, n = 1.
Another test relates to PRKAG1. Also noted: species or system human, MV4-11 + K-562 + COLO205 + SK-N-BE2 + OVCAR-8. To be noted: read-out: apparent Kd, n = 1.
In a further test the target is Q6ZSR9 (human, UniProt Q6ZSR9). Also noted: species or system MV4-11 + K-562 + COLO205 + SK-N-BE2 + OVCAR-8. The note with it: read-out: apparent Kd, n = 1.
Another test has as its system RET. The arrangement: species or system human, MV4-11 + K-562 + COLO205 + SK-N-BE2 + OVCAR-8. To be noted: read-out: apparent Kd, n = 1.
Another test has as its system SIK2. Also noted: species or system human, MV4-11 + K-562 + COLO205 + SK-N-BE2 + OVCAR-8. The note with it: read-out: apparent Kd, n = 1.
A further test deals with MELK. Also noted: species or system human, MV4-11 + K-562 + COLO205 + SK-N-BE2 + OVCAR-8. The note with it: read-out: apparent Kd; compound concentrations: 100 nM and 1000 nM (sheet 'Samples'), CATDS: 7.6939005676200604E-3; n = 1.
The mark [1] stands for this setting: compound concentrations:100 nM and 1000 nM (sheet 'Samples').

Molecules are shown by their SMILES. Like-named read-outs stand apart in the source and are kept apart here.

Sequence of Q6ZSR9 (Q6ZSR9 whole entry, looked up): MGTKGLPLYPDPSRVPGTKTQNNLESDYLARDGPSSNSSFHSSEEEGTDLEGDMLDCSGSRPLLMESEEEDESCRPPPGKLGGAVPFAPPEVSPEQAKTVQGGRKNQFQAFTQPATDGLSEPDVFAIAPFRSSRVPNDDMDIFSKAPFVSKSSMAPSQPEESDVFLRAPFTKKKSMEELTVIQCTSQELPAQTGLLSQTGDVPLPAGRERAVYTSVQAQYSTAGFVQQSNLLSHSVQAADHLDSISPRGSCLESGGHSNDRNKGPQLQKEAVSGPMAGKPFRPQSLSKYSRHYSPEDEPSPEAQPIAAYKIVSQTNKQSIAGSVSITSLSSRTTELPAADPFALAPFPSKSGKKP

For `CC(C)N1CCC(n2cnc(-c3ccc(F)cc3)c2-c2ccnc(N)n2)CC1` [SB-223132], the potency estimated from few doses in the test on AAK1 (setting [1]) is 730 nM; with BMP2K (setting [1]) it was 531 nM; in the test on CLK1 (setting [1]), 572 nM; with CLK4 it was 686 nM; in the test on CSNK2A1;CSNK2A3 (setting [1]), 1070 nM; in the test with CSNK2A2 (setting [1]) it was 1400 nM. Moreover, the potency estimated from few doses in the test on FLT4 (setting [1]) was 968 nM; with GAK (setting [1]), 333 nM; in the test on GSK3A (setting [1]) it was 359 nM; with GSK3B (setting [1]), 441 nM; in the test with NUAK1 (setting [1]), 1160 nM; in the test with PAK4 (setting [1]), 726 nM. Also, the potency estimated from few doses with PKN1 (setting [1]) is 1440 nM; in the test with PKN3 (setting [1]), 1010 nM; in the test on PRKAG1 (setting [1]), 884 nM; with Q6ZSR9 (setting [1]), 581 nM; in the test on RET (setting [1]) it was 579 nM; in the test on SIK2 (setting [1]), 700 nM.
In the case of `CCOC(=O)N1CCC(n2cnc(-c3ccc(F)cc3)c2-c2ccnc(N)n2)CC1` [SB-219952], the potency estimated from few doses with AAK1 (compound concentrations: 100 nM and 1000 nM (sheet 'Samples'), CATDS: 1.33097974797153E-2) was 454 nM; in the test with BMP2K (compound concentrations: 100 nM and 1000 nM (sheet 'Samples'), CATDS: 1.0000193686827899E-2), 867 nM; in the test on CLK1 (compound concentrations: 100 nM and 1000 nM (sheet 'Samples'), CATDS: 1.18597213826205E-2), 578 nM; in the test with CSNK2A1;CSNK2A3 (compound concentrations: 100 nM and 1000 nM (sheet 'Samples'), CATDS: 1.2357704080210899E-2), 529 nM; with CSNK2A2 (compound concentrations: 100 nM and 1000 nM (sheet 'Samples'), CATDS: 1.08103941261705E-2), 715 nM; with FLT4 (compound concentrations: 100 nM and 1000 nM (sheet 'Samples'), CATDS: 1.0948126782386601E-2) it was 694 nM. Further, the potency estimated from few doses with GAK (compound concentrations: 100 nM and 1000 nM (sheet 'Samples'), CATDS: 1.8528073728162099E-2) was 245 nM; in the test on GSK3A (compound concentrations: 100 nM and 1000 nM (sheet 'Samples'), CATDS: 1.9129432777521899E-2) it was 232 nM; in the test with GSK3B (compound concentrations: 100 nM and 1000 nM (sheet 'Samples'), CATDS: 1.5651651675632799E-2) it was 331 nM; with MELK it was 1970 nM; in the test on NUAK1 (compound concentrations: 100 nM and 1000 nM (sheet 'Samples'), CATDS: 9.2511282375558092E-3) it was 1070 nM; with PAK4 (compound concentrations: 100 nM and 1000 nM (sheet 'Samples'), CATDS: 1.1415940389083201E-2) it was 630 nM. For the same molecule, the potency estimated from few doses in the test on PKN1 (compound concentrations: 100 nM and 1000 nM (sheet 'Samples'), CATDS: 1.0348059231995501E-2) is 795 nM; with PKN3 (compound concentrations: 100 nM and 1000 nM (sheet 'Samples'), CATDS: 9.8185291638943593E-3), 909 nM; with PRKAG1 (compound concentrations: 100 nM and 1000 nM (sheet 'Samples'), CATDS: 1.03550294618252E-2), 794 nM; in the test with Q6ZSR9 (compound concentrations: 100 nM and 1000 nM (sheet 'Samples'), CATDS: 1.30827275923428E-2), 470 nM; in the test on RET (compound concentrations: 100 nM and 1000 nM (sheet 'Samples'), CATDS: 1.35684167881036E-2), 436 nM; in the test on SIK2 (compound concentrations: 100 nM and 1000 nM (sheet 'Samples'), CATDS: 1.0490419954407099E-2) it was 769 nM.
